According to paper PMC11006913:
Substitutions are numbered along the chain they refer to.

Key:
Assay in all cases: PBM; 200 nM protein, PBS
Conditions in all cases: dsDNA, one strand shown
SHOX [1] = molecular target: SHOX (Homo sapiens, UniProt O15266 103-189)
PAX4 [2] = molecular target: T1, PAX4 (Homo sapiens, UniProt O43316 9-242, R200K)
T1 sequence: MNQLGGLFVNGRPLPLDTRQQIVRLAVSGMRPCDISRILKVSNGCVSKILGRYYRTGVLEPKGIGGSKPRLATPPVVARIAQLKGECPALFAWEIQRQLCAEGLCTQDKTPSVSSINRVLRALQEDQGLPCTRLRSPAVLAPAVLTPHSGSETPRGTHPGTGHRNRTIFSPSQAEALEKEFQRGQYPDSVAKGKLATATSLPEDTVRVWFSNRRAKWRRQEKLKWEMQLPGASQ

PAX4 [3] = molecular target: T2, PAX4 (Homo sapiens, UniProt O43316 9-242)
T2 sequence: T1 sequence with K192R

MSX2 [4] = molecular target: MSX2 (Homo sapiens, UniProt P35548 130-214, R199I)
Chain of MSX2 (Homo sapiens, UniProt P35548 130-214, R199I) (P35548 130-214 R199I): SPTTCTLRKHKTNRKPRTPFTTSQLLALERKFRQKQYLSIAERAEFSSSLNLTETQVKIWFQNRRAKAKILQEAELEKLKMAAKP

PAX4 [5] = molecular target: T3, PAX4 (Homo sapiens, UniProt O43316 9-242, R200Q)
T3 sequence: T1 sequence with K192Q

SHOX [6] = molecular target: SHOX (Homo sapiens, UniProt O15266 103-189, R173C)
Chain of SHOX (Homo sapiens, UniProt O15266 103-189, R173C) (O15266 103-189 R173C): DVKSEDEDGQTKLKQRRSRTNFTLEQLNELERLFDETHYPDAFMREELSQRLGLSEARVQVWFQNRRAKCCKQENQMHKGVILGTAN

PAX4 [7] = molecular target: T4, PAX4 (Homo sapiens, UniProt O43316 9-242, F177V)
T4 sequence: T1 sequence with F169V, K192R

MSX2 [8] = molecular target: MSX2 (Homo sapiens, UniProt P35548 130-214)
Chain of MSX2 (Homo sapiens, UniProt P35548 130-214) (P35548 130-214): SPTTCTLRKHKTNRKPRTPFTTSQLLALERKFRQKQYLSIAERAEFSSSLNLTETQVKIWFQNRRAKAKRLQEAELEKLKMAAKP

PAX4 [9] = molecular target: T5, PAX4 (Homo sapiens, UniProt O43316 9-242, F177Y)
T5 sequence: T1 sequence with F169Y, K192R

MSX2 [10] = molecular target: MSX2 (Homo sapiens, UniProt P35548 130-214, F161Y)
Chain of MSX2 (Homo sapiens, UniProt P35548 130-214, F161Y) (P35548 130-214 F161Y): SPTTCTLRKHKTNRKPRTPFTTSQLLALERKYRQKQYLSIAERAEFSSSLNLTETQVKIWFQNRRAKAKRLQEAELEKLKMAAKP

PAX4 [11] = molecular target: T6, PAX4 (Homo sapiens, UniProt O43316 9-242, R227W)
T6 sequence: T1 sequence with K192R, R219W

HOXA2 [12] = molecular target: HOXA2 (Homo sapiens, UniProt O43364 129-215, R185T)
Chain of HOXA2 (Homo sapiens, UniProt O43364 129-215, R185T) (O43364 129-215 R185T): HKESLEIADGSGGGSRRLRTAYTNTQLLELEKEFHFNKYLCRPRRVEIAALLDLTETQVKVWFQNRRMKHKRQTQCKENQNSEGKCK

HOXA2 [13] = molecular target: HOXA2 (Homo sapiens, UniProt O43364 129-215, R185K)
Chain of HOXA2 (Homo sapiens, UniProt O43364 129-215, R185K) (O43364 129-215 R185K): as the sequence (O43364 129-215 R185T) above, with T57K counted along it

HOXA2 [14] = molecular target: HOXA2 (Homo sapiens, UniProt O43364 129-215, Y150S)
Chain of HOXA2 (Homo sapiens, UniProt O43364 129-215, Y150S) (O43364 129-215 Y150S): as the sequence (O43364 129-215 R185T) above, with Y22S, T57R counted along it

HOXA2 [15] = molecular target: HOXA2 (Homo sapiens, UniProt O43364 129-215)
Chain of HOXA2 (Homo sapiens, UniProt O43364 129-215) (O43364 129-215): as the sequence (O43364 129-215 R185T) above, with T57R counted along it

HOXC10 [16] = molecular target: HOXC10 (Homo sapiens, UniProt Q9NYD6 254-340)
Chain of HOXC10 (Homo sapiens, UniProt Q9NYD6 254-340) (Q9NYD6 254-340): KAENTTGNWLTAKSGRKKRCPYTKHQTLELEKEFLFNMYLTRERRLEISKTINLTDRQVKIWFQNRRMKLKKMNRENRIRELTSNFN

ALX1 [17] = molecular target: ALX1 (Homo sapiens, UniProt Q15699 118-204, L144V)
Chain of ALX1 (Homo sapiens, UniProt Q15699 118-204, L144V) (Q15699 118-204 L144V): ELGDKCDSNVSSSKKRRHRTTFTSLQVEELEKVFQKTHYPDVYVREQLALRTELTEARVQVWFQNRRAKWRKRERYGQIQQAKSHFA

ALX3 [18] = molecular target: ALX3 (Homo sapiens, UniProt O95076 139-225, N203Q)
Chain of ALX3 (Homo sapiens, UniProt O95076 139-225, N203Q) (O95076 139-225 N203Q): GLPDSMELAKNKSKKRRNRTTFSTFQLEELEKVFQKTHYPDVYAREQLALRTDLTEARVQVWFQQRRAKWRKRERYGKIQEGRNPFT

ALX1 [19] = molecular target: ALX1 (Homo sapiens, UniProt Q15699 118-204, L144R)
Chain of ALX1 (Homo sapiens, UniProt Q15699 118-204, L144R) (Q15699 118-204 L144R): as the sequence (Q15699 118-204 L144V) above, with V27R counted along it

HOXC10 [20] = molecular target: HOXC10 (Homo sapiens, UniProt Q9NYD6 254-340, K271E)
Chain of HOXC10 (Homo sapiens, UniProt Q9NYD6 254-340, K271E) (Q9NYD6 254-340 K271E): as the sequence (Q9NYD6 254-340) above, with K18E counted along it

ALX3 [21] = molecular target: ALX3 (Homo sapiens, UniProt O95076 139-225)
Chain of ALX3 (Homo sapiens, UniProt O95076 139-225) (O95076 139-225): as the sequence (O95076 139-225 N203Q) above, with Q65N counted along it

ALX3 [22] = molecular target: ALX3 (Homo sapiens, UniProt O95076 139-225, L168Q)
Chain of ALX3 (Homo sapiens, UniProt O95076 139-225, L168Q) (O95076 139-225 L168Q): as the sequence (O95076 139-225 N203Q) above, with L30Q, Q65N counted along it

ALX3 [23] = molecular target: ALX3 (Homo sapiens, UniProt O95076 139-225, L168V)
Chain of ALX3 (Homo sapiens, UniProt O95076 139-225, L168V) (O95076 139-225 L168V): as the sequence (O95076 139-225 N203Q) above, with L30V, Q65N counted along it

ALX1 [24] = molecular target: ALX1 (Homo sapiens, UniProt Q15699 118-204)
Chain of ALX1 (Homo sapiens, UniProt Q15699 118-204) (Q15699 118-204): as the sequence (Q15699 118-204 L144V) above, with V27L counted along it

ALX3 [25] = molecular target: ALX3 (Homo sapiens, UniProt O95076 139-225, N203S)
Chain of ALX3 (Homo sapiens, UniProt O95076 139-225, N203S) (O95076 139-225 N203S): as the sequence (O95076 139-225 N203Q) above, with Q65S counted along it

PRRX1 [26] = molecular target: PRRX1 (Homo sapiens, UniProt P54821 80-166, F113S)
Chain of PRRX1 (Homo sapiens, UniProt P54821 80-166, F113S) (P54821 80-166 F113S): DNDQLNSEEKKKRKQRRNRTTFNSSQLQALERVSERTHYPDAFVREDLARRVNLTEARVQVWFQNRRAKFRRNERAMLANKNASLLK

PRRX1 [27] = molecular target: PRRX1 (Homo sapiens, UniProt P54821 80-166)
Chain of PRRX1 (Homo sapiens, UniProt P54821 80-166) (P54821 80-166): as the sequence (P54821 80-166 F113S) above, with S34F counted along it

HOXB9 [28] = molecular target: HOXB9 (Homo sapiens, UniProt P17482 171-250)
Chain of HOXB9 (Homo sapiens, UniProt P17482 171-250) (P17482 171-250): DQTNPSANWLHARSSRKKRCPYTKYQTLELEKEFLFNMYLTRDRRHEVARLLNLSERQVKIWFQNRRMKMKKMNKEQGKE

HOXB9 [29] = molecular target: HOXB9 (Homo sapiens, UniProt P17482 171-250, R186Q)
Chain of HOXB9 (Homo sapiens, UniProt P17482 171-250, R186Q) (P17482 171-250 R186Q): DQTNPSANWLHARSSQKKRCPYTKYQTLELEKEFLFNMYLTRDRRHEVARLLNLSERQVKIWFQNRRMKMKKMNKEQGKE

Chain of SHOX (Homo sapiens, UniProt O15266 103-189) (O15266 103-189): as the sequence (O15266 103-189 R173C) above, with C71R counted along it

CGGGGGGC
binding signal (SHOX [1]): 7.33 upbm affinity estimate (log intensity, higher = more binding, comparable within an allelic series) | binding signal (PAX4 [2]): 9.22 upbm affinity estimate (log intensity, higher = more binding, comparable within an allelic series) | binding signal (PAX4 [3]): 9.41 upbm affinity estimate (log intensity, higher = more binding, comparable within an allelic series) | binding signal (MSX2 [4]): 9.61 upbm affinity estimate (log intensity, higher = more binding, comparable within an allelic series) | binding signal (PAX4 [5]): 9.12 upbm affinity estimate (log intensity, higher = more binding, comparable within an allelic series) | binding signal (SHOX [6]): 7 upbm affinity estimate (log intensity, higher = more binding, comparable within an allelic series) | binding signal (PAX4 [7]): 8.99 upbm affinity estimate (log intensity, higher = more binding, comparable within an allelic series) | binding signal (MSX2 [8]): 9.76 upbm affinity estimate (log intensity, higher = more binding, comparable within an allelic series) | binding signal (PAX4 [9]): 9.11 upbm affinity estimate (log intensity, higher = more binding, comparable within an allelic series) | binding signal (MSX2 [10]): 9.77 upbm affinity estimate (log intensity, higher = more binding, comparable within an allelic series) | binding signal (PAX4 [11]): 9.12 upbm affinity estimate (log intensity, higher = more binding, comparable within an allelic series)

CGCCCGAC
binding signal (SHOX [1]): 7.09 upbm affinity estimate (log intensity, higher = more binding, comparable within an allelic series) | binding signal (HOXA2 [12]): 7.5 upbm affinity estimate (log intensity, higher = more binding, comparable within an allelic series) | binding signal (SHOX [6]): 7.2 upbm affinity estimate (log intensity, higher = more binding, comparable within an allelic series) | binding signal (HOXA2 [13]): 10.3 upbm affinity estimate (log intensity, higher = more binding, comparable within an allelic series) | binding signal (HOXA2 [14]): 10.6 upbm affinity estimate (log intensity, higher = more binding, comparable within an allelic series) | binding signal (HOXA2 [15]): 7.16 upbm affinity estimate (log intensity, higher = more binding, comparable within an allelic series)

GCCTGCCC
binding signal (SHOX [1]): 7.04 upbm affinity estimate (log intensity, higher = more binding, comparable within an allelic series) | binding signal (HOXC10 [16]): 10.1 upbm affinity estimate (log intensity, higher = more binding, comparable within an allelic series) | binding signal (ALX1 [17]): 6.56 upbm affinity estimate (log intensity, higher = more binding, comparable within an allelic series) | binding signal (ALX3 [18]): 7.64 upbm affinity estimate (log intensity, higher = more binding, comparable within an allelic series) | binding signal (SHOX [6]): 7.13 upbm affinity estimate (log intensity, higher = more binding, comparable within an allelic series) | binding signal (ALX1 [19]): 6.58 upbm affinity estimate (log intensity, higher = more binding, comparable within an allelic series) | binding signal (HOXC10 [20]): 10 upbm affinity estimate (log intensity, higher = more binding, comparable within an allelic series) | binding signal (ALX3 [21]): 7.67 upbm affinity estimate (log intensity, higher = more binding, comparable within an allelic series) | binding signal (ALX3 [22]): 7.69 upbm affinity estimate (log intensity, higher = more binding, comparable within an allelic series) | binding signal (ALX3 [23]): 7.69 upbm affinity estimate (log intensity, higher = more binding, comparable within an allelic series) | binding signal (ALX1 [24]): 6.62 upbm affinity estimate (log intensity, higher = more binding, comparable within an allelic series) | binding signal (ALX3 [25]): 7.72 upbm affinity estimate (log intensity, higher = more binding, comparable within an allelic series)

CGCCTCCC
binding signal (SHOX [1]): 7 upbm affinity estimate (log intensity, higher = more binding, comparable within an allelic series) | binding signal (PAX4 [2]): 9.2 upbm affinity estimate (log intensity, higher = more binding, comparable within an allelic series) | binding signal (PAX4 [3]): 9.23 upbm affinity estimate (log intensity, higher = more binding, comparable within an allelic series) | binding signal (PAX4 [5]): 9.17 upbm affinity estimate (log intensity, higher = more binding, comparable within an allelic series) | binding signal (SHOX [6]): 6.98 upbm affinity estimate (log intensity, higher = more binding, comparable within an allelic series) | binding signal (PAX4 [7]): 9.03 upbm affinity estimate (log intensity, higher = more binding, comparable within an allelic series) | binding signal (PAX4 [9]): 9.1 upbm affinity estimate (log intensity, higher = more binding, comparable within an allelic series) | binding signal (PAX4 [11]): 9.17 upbm affinity estimate (log intensity, higher = more binding, comparable within an allelic series)

ACAAATTA
binding signal (SHOX [1]): 11.4 upbm affinity estimate (log intensity, higher = more binding, comparable within an allelic series) | binding signal (PAX4 [2]): 11.7 upbm affinity estimate (log intensity, higher = more binding, comparable within an allelic series) | binding signal (PAX4 [3]): 12.3 upbm affinity estimate (log intensity, higher = more binding, comparable within an allelic series) | binding signal (MSX2 [4]): 12 upbm affinity estimate (log intensity, higher = more binding, comparable within an allelic series) | binding signal (ALX1 [17]): 11.3 upbm affinity estimate (log intensity, higher = more binding, comparable within an allelic series) | binding signal (ALX3 [18]): 8.4 upbm affinity estimate (log intensity, higher = more binding, comparable within an allelic series) | binding signal (PAX4 [5]): 12.2 upbm affinity estimate (log intensity, higher = more binding, comparable within an allelic series) | binding signal (SHOX [6]): 9.08 upbm affinity estimate (log intensity, higher = more binding, comparable within an allelic series) | binding signal (ALX1 [19]): 10.9 upbm affinity estimate (log intensity, higher = more binding, comparable within an allelic series) | binding signal (PAX4 [7]): 10.5 upbm affinity estimate (log intensity, higher = more binding, comparable within an allelic series) | binding signal (MSX2 [8]): 13.3 upbm affinity estimate (log intensity, higher = more binding, comparable within an allelic series) | binding signal (ALX3 [21]): 12.2 upbm affinity estimate (log intensity, higher = more binding, comparable within an allelic series) | binding signal (PAX4 [9]): 11 upbm affinity estimate (log intensity, higher = more binding, comparable within an allelic series) | binding signal (ALX3 [22]): 10.1 upbm affinity estimate (log intensity, higher = more binding, comparable within an allelic series) | binding signal (ALX3 [23]): 9.54 upbm affinity estimate (log intensity, higher = more binding, comparable within an allelic series) | binding signal (MSX2 [10]): 12.9 upbm affinity estimate (log intensity, higher = more binding, comparable within an allelic series) | binding signal (PAX4 [11]): 11 upbm affinity estimate (log intensity, higher = more binding, comparable within an allelic series) | binding signal (ALX1 [24]): 12 upbm affinity estimate (log intensity, higher = more binding, comparable within an allelic series) | binding signal (ALX3 [25]): 8.51 upbm affinity estimate (log intensity, higher = more binding, comparable within an allelic series)

GGAGGGAA
binding signal (SHOX [1]): 7.13 upbm affinity estimate (log intensity, higher = more binding, comparable within an allelic series) | binding signal (PRRX1 [26]): 9.41 upbm affinity estimate (log intensity, higher = more binding, comparable within an allelic series) | binding signal (SHOX [6]): 7.16 upbm affinity estimate (log intensity, higher = more binding, comparable within an allelic series) | binding signal (PRRX1 [27]): 9.45 upbm affinity estimate (log intensity, higher = more binding, comparable within an allelic series)

GTACAATA
binding signal (SHOX [1]): 8.08 upbm affinity estimate (log intensity, higher = more binding, comparable within an allelic series) | binding signal (HOXB9 [28]): 9.8 upbm affinity estimate (log intensity, higher = more binding, comparable within an allelic series) | binding signal (HOXB9 [29]): 9.79 upbm affinity estimate (log intensity, higher = more binding, comparable within an allelic series)

CGGACAGC
binding signal (SHOX [1]): 7.13 upbm affinity estimate (log intensity, higher = more binding, comparable within an allelic series) | binding signal (PAX4 [2]): 9.47 upbm affinity estimate (log intensity, higher = more binding, comparable within an allelic series) | binding signal (PAX4 [3]): 9.43 upbm affinity estimate (log intensity, higher = more binding, comparable within an allelic series) | binding signal (MSX2 [4]): 9.52 upbm affinity estimate (log intensity, higher = more binding, comparable within an allelic series) | binding signal (ALX1 [17]): 6.29 upbm affinity estimate (log intensity, higher = more binding, comparable within an allelic series) | binding signal (PAX4 [5]): 9.47 upbm affinity estimate (log intensity, higher = more binding, comparable within an allelic series) | binding signal (SHOX [6]): 7.17 upbm affinity estimate (log intensity, higher = more binding, comparable within an allelic series) | binding signal (ALX1 [19]): 6.43 upbm affinity estimate (log intensity, higher = more binding, comparable within an allelic series) | binding signal (PAX4 [7]): 9.4 upbm affinity estimate (log intensity, higher = more binding, comparable within an allelic series) | binding signal (MSX2 [8]): 9.55 upbm affinity estimate (log intensity, higher = more binding, comparable within an allelic series) | binding signal (PAX4 [9]): 9.46 upbm affinity estimate (log intensity, higher = more binding, comparable within an allelic series) | binding signal (MSX2 [10]): 9.53 upbm affinity estimate (log intensity, higher = more binding, comparable within an allelic series) | binding signal (PAX4 [11]): 9.46 upbm affinity estimate (log intensity, higher = more binding, comparable within an allelic series) | binding signal (ALX1 [24]): 6.5 upbm affinity estimate (log intensity, higher = more binding, comparable within an allelic series)
